Experimental data reported in PubChem BioAssay (EPA / NIEHS).
The source made the active and inactive calls. Rule for the calls: active = hit-call score of the fitted dose curve at least 0.9, where 1 is the maximum; inactive = score below 0.9.

How the values were obtained:
[1] = read-out: CFLAR gene, CFLAR (gene 8837); test: LTEA_HepaRG_CFLAR: Life Technologies and Expression Analysis (LTEA) Assay for CFLAR gene using HepaRG (AID 2283455); details: mRNA level, 48 h; actives raise or lower the signal
In short: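 Differentiated HepaRG cells in serum-free induction medium were exposed 48 h in duplicate to eight half-log concentrations up to 100 uM in 0.5% DMSO; mRNA measured by TaqMan qRT-PCR, normalized to ACTB, GAPDH, POLR2A; bidirectional fitting versus DMSO.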

[2] = read-out: Forkhead box O1 (FOXO1), FOXO1 (gene 2308); test: LTEA_HepaRG_FOXO1: Life Technologies and Expression Analysis (LTEA) Assay for Forkhead box O1 (FOXO1) using HepaRG (AID 2283456); details: mRNA level, 48 h; actives raise or lower the signal
In short: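 Differentiated HepaRG cells, in serum-free induction medium with 0.5% DMSO, exposed 48 h in duplicate to 8-point half-log series from 100 uM. FOXO1 mRNA measured by TaqMan qRT-PCR, normalized to ACTB, GAPDH, POLR2A; bidirectional fit versus DMSO.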

[3] = read-out: growth arrest and DNA damage 45 (GADD45A), GADD45A (gene 1647); test: LTEA_HepaRG_GADD45A: Life Technologies and Expression Analysis (LTEA) Assay for growth arrest and DNA damage 45 (GADD45A) using HepaRG (AID 2283458); details: mRNA level, 48 h; actives raise or lower the signal
In short: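 Differentiated HepaRG cells exposed 48 h in serum-free induction medium to 8 concentrations, top 100 uM in half-log steps, 0.5% DMSO. GADD45A mRNA quantified by qRT-PCR, normalized to ACTB, GAPDH and POLR2A; bidirectional fit versus DMSO.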

[4] = read-out: Forkhead box O3 (FOXO3), FOXO3 (gene 2309); test: LTEA_HepaRG_FOXO3: Life Technologies and Expression Analysis (LTEA) Assay for Forkhead box O3 (FOXO3) using HepaRG (AID 2283459); details: mRNA level, 48 h; actives raise or lower the signal
In short: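 Differentiated human HepaRG cells, 48 h post-plating, exposed in duplicate for 48 h in serum-free induction medium; 8-point half-log series from 100 uM in 0.5% DMSO. FOXO3 mRNA by TaqMan qRT-PCR, normalized to ACTB/GAPDH/POLR2A; bidirectional fit versus DMSO.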

[5] = read-out: ABC Transporter (ABCB1), ABCB1 (gene 5243); test: LTEA_HepaRG_ABCB1: Life Technologies and Expression Analysis (LTEA) Assay for ABC Transporter (ABCB1) using HepaRG (AID 2283460); details: mRNA level, 48 h; actives raise or lower the signal
In short: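 HepaRG cells exposed in duplicate for 48 h in serum-free induction medium to eight half-log concentrations up to 100 uM in 0.5% DMSO. ABCB1 mRNA quantified by qRT-PCR, normalised to ACTB, GAPDH and POLR2A; fitted bidirectionally versus DMSO.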

[6] = read-out: growth arrest and DNA damage 45 (GADD45B), GADD45B (gene 4616); test: LTEA_HepaRG_GADD45B: Life Technologies and Expression Analysis (LTEA) Assay for growth arrest and DNA damage 45 (GADD45B) using HepaRG (AID 2283461); details: mRNA level, 48 h; actives raise or lower the signal
In short: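 qRT-PCR read-out (Fluidigm TaqMan, housekeeping-normalized) of mRNA change in human HepaRG cells after 48 h chemical exposure; 8-point curve, top 100 uM, half-log steps, 0.5% DMSO vehicle; gain or loss fitted relative to DMSO baseline.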

[7] = read-out: ABC Transporter (ABCC3), ABCC3 (gene 8714); test: LTEA_HepaRG_ABCC3: Life Technologies and Expression Analysis (LTEA) Assay for ABC Transporter (ABCC3) using HepaRG (AID 2283462); details: mRNA level, 48 h; actives raise or lower the signal
In short: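 qRT-PCR read-out of ABCC3 transcript, normalized to three housekeeping genes (ACTB, GAPDH, POLR2A), after 48 h chemical exposure of human HepaRG cells. Eight half-log concentrations, highest 100 uM, in 0.5% DMSO; gain or loss fitted relative to DMSO baseline.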

[8] = read-out: ABC Transporter (ABCB11), ABCB11 (gene 8647); test: LTEA_HepaRG_ABCB11: Life Technologies and Expression Analysis (LTEA) Assay for ABC Transporter (ABCB11) using HepaRG (AID 2283463); details: mRNA level, 48 h; actives raise or lower the signal
In short: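 Differentiated human HepaRG cells in serum-free induction medium, dosed in duplicate for 48 h. Eight-point half-log series from 100 uM in 0.5% DMSO; ABCB11 mRNA by qRT-PCR, normalized to ACTB, GAPDH, POLR2A, fitted bidirectionally versus DMSO.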

[9] = read-out: ABC Transporter (ABCC2), ABCC2 (gene 1244); test: LTEA_HepaRG_ABCC2: Life Technologies and Expression Analysis (LTEA) Assay for ABC Transporter (ABCC2) using HepaRG (AID 2283464); details: mRNA level, 48 h; actives raise or lower the signal
In short: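 qRT-PCR (TaqMan, Fluidigm array) read-out of ABCC2 mRNA, normalized to three housekeeping genes. Differentiated HepaRG cells were treated 48 h in serum-free induction medium with 8-point half-log series from 100 uM in 0.5% DMSO; curves fitted bidirectionally relative to DMSO.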

[10] = read-out: Broad substrate specificity ATP-binding cassette transporter ABCG2 (Homo sapiens) (UniProt Q9UNQ0); test: LTEA_HepaRG_ABCG2: Life Technologies and Expression Analysis (LTEA) Assay for ABC Transporter (ABCG2) using HepaRG (AID 2283465); details: mRNA level, 48 h; actives raise or lower the signal
In short: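 Differentiated HepaRG cells were exposed for 48 h in serum-free induction medium to 8 half-log concentrations, top 100 uM, in 0.5% DMSO. ABCG2 mRNA was measured by qRT-PCR, normalized to ACTB, GAPDH and POLR2A, with bidirectional fitting versus DMSO.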

[11] = read-out: ATP-citrate lyase (ACLY), ACLY (gene 47); test: LTEA_HepaRG_ACLY: Life Technologies and Expression Analysis (LTEA) Assay for ATP-citrate lyase (ACLY) using HepaRG (AID 2283466); details: mRNA level, 48 h; actives raise or lower the signal
In short: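 Differentiated HepaRG cells exposed 48 h in serum-free induction medium to eight half-log concentrations up to 100 uM in 0.5% DMSO, duplicates. Transcript measured by Fluidigm TaqMan qRT-PCR, normalized to ACTB, GAPDH, POLR2A; bidirectional fit versus DMSO.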

[12] = read-out: Peroxisomal acyl-coenzyme A oxidase 1 (ACOX1) gene, ACOX1 (gene 51); test: LTEA_HepaRG_ACOX1: Life Technologies and Expression Analysis (LTEA) Assay for Peroxisomal acyl-coenzyme A oxidase 1 (ACOX1) gene using HepaRG (AID 2283467); details: mRNA level, 48 h; actives raise or lower the signal
In short: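 HepaRG cells, plated 48 h then switched to serum-free induction medium, were exposed in duplicate for 48 h to 8-point half-log concentrations up to 100 uM in 0.5% DMSO. ACOX1 mRNA was measured by qRT-PCR, normalized to ACTB/GAPDH/POLR2A, and fitted bidirectionally versus DMSO.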

[13] = read-out: Alkaline Phosphatase, Placental (ALPP) gene, ALPP (gene 250); test: LTEA_HepaRG_ALPP: Life Technologies and Expression Analysis (LTEA) Assay for Alkaline Phosphatase, Placental (ALPP) gene using HepaRG (AID 2283468); details: mRNA level, 48 h; actives raise or lower the signal
In short: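 qRT-PCR readout of ALPP mRNA (Fluidigm TaqMan), normalized to ACTB/GAPDH/POLR2A, after 48 h chemical exposure of HepaRG cells; 8-point half-log series, top 100 uM, 0.5% DMSO vehicle. Bidirectional curve fit versus DMSO baseline.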

[14] = read-out: Bcl-2 (BAD) gene, BAD (gene 572); test: LTEA_HepaRG_BAD: Life Technologies and Expression Analysis (LTEA) Assay for Bcl-2 (BAD) gene using HepaRG (AID 2283469); details: mRNA level, 48 h; actives raise or lower the signal
In short: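 Differentiated HepaRG cells were exposed in duplicate in 0.5% DMSO for 48 h to eight-point half-log concentrations up to 100 uM. BAD mRNA was measured by Fluidigm TaqMan qRT-PCR, normalized to ACTB, GAPDH and POLR2A, and fitted bidirectionally against DMSO.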

[15] = read-out: Bcl-2 (BAX) gene, BAX (gene 581); test: LTEA_HepaRG_BAX: Life Technologies and Expression Analysis (LTEA) Assay for Bcl-2 (BAX) gene using HepaRG (AID 2283470); details: mRNA level, 48 h; actives raise or lower the signal
In short: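 Differentiated HepaRG cells exposed 48 h in serum-free induction medium, eight half-log concentrations from 100 uM, in duplicate, 0.5% DMSO vehicle. BAX mRNA by TaqMan qRT-PCR, normalised to ACTB, GAPDH and POLR2A.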

[16] = read-out: adenosine kinase (ADK) gene, ADK (gene 132); test: LTEA_HepaRG_ADK: Life Technologies and Expression Analysis (LTEA) Assay for adenosine kinase (ADK) gene using HepaRG (AID 2283471); details: mRNA level, 48 h; actives raise or lower the signal
In short: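 HepaRG (human liver), 48 h chemical exposure, 8-pt half-log series, top 100 uM, 0.5% DMSO vehicle. Readout: ADK mRNA by qRT-PCR vs housekeeping genes; bidirectional curve fit relative to DMSO baseline.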

[17] = read-out: Alpha-fetoprotein (AFP) gene, AFP (gene 174); test: LTEA_HepaRG_AFP: Life Technologies and Expression Analysis (LTEA) Assay for Alpha-fetoprotein (AFP) gene using HepaRG (AID 2283472); details: mRNA level, 48 h; actives raise or lower the signal
In short: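 Differentiated human HepaRG cells exposed 48 h in serum-free induction medium, 8-point half-log series from 100 uM in 0.5% DMSO, duplicate. AFP mRNA by qRT-PCR, normalized to ACTB, GAPDH, POLR2A; bidirectional fit vs DMSO.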

BCL2L11 (gene 10018) = test: LTEA_HepaRG_BCL2L11: Life Technologies and Expression Analysis (LTEA) Assay for Bcl-2 (BCL2L11) gene using HepaRG (AID 2283473); details: mRNA level, 48 h; actives raise or lower the signal
In short: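 HepaRG, 48 h exposure, 8-pt half-log series from 100 uM in 0.5% DMSO, duplicates; qRT-PCR (Fluidigm TaqMan) for BCL2L11, housekeeping-normalized; bidirectional curve fit relative to DMSO baseline.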

[18] = read-out: Apolipoprotein A-V (APOA5) gene, APOA5 (gene 116519); test: LTEA_HepaRG_APOA5: Life Technologies and Expression Analysis (LTEA) Assay for Apolipoprotein A-V (APOA5) gene using HepaRG (AID 2283474); details: mRNA level, 48 h; actives raise or lower the signal
In short: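 HepaRG, 48 h chemical exposure in serum-free induction medium, 8-pt half-log series (top 100 uM), 0.5% DMSO vehicle, duplicates. Readout: APOA5 mRNA by qRT-PCR, housekeeping-normalized; bidirectional fit vs DMSO baseline.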

[19] = CEETOX_H295R_TESTO: CeeTox H295R High-throughput Steroidogenesis Assay for Testosterone (TESTO) (AID 2283457); details: actives raise or lower the signal
In short: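 Readout: testosterone quantified by HPLC-MS/MS (C18, ESI positive) after MTBE liquid-liquid extraction of culture medium. Cells were H295R, 48 h chemical exposure per OECD 456 with modifications. Gain or loss of signal fitted relative to DMSO.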

Measured: AC50

Broad substrate specificity ATP-binding cassette transporter ABCG2 (Homo sapiens), sequence (Q9UNQ0 whole entry, looked up): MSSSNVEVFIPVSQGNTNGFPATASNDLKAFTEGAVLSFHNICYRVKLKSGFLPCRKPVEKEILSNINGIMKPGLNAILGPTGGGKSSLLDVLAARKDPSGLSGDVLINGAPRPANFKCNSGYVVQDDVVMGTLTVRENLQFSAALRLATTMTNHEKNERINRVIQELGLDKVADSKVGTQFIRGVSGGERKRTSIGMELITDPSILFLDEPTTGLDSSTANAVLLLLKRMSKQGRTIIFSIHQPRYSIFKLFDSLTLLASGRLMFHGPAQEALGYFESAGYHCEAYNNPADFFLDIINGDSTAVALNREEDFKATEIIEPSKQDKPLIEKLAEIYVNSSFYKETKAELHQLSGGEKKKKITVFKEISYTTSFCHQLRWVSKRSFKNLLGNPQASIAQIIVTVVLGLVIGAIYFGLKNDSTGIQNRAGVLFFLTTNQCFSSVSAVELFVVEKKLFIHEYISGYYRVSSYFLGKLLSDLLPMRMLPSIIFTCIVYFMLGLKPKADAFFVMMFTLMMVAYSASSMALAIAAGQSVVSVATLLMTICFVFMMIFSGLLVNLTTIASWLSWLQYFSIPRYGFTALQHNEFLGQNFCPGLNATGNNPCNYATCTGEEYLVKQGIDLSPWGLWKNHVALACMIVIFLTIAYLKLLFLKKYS

CCOC(=O)c1ccc(C2CCC(NC[C@H](O)COc3ccc(O)c(NS(C)(=O)=O)c3)CC2)cc1 (stereo partly drawn)
active: [4] 8.31 µM | [13] 1.83 µM
not listed: [19]
inactive: all other assays above

COc1cccc(-c2ccc(/C=C\CN3CCCCCC3)cc2Cl)c1
inactive: [1] | [4] | [5] | [11] | [14] | [16] | [17]
active: [2] 70.8 µM | [3] 69 µM | [6] 76.2 µM | [7] 75.9 µM | [8] 69.3 µM | [9] 75.4 µM | [10] 37.8 µM | [12] 45.2 µM | [13] 45.2 µM | [15] 74.5 µM | [18] 71.7 µM

O=C1CCC(N2C(=O)c3ccccc3C2=O)C(=O)N1 (stereo not drawn)
not listed: [14] | BCL2L11 (gene 10018) | [19]
inactive: all other assays above

O=C(O)c1cccc(Oc2ccccc2)c1
not listed: [19]
inactive: all other assays above

CNS(=O)(=O)c1cc(C(=O)N2CCC(CCN3C4CCC3CC(n3c(C)nc5ccccc53)C4)(c3cccc(F)c3)CC2)c(Cl)cc1F (stereo not drawn)
active: [7] 12.5 µM | [8] 24.5 µM | [10] 17.1 µM | [11] 30.9 µM | [12] 13.3 µM | [13] 14.5 µM | [17] 24.6 µM | [18] 30.5 µM
not listed: BCL2L11 (gene 10018)
inactive: all other assays above

CCCCC(CC)COC(=O)CCCCCCCCC(=O)OCC(CC)CCCC (stereo not drawn)
not listed: BCL2L11 (gene 10018) | [19]
inactive: all other assays above

Nc1nc2ncc(CNc3ccc(C(=O)N[C@@H](CCC(=O)O)C(=O)O)cc3)nc2c(=O)[nH]1
not listed: [14] | [19]
inactive: all other assays above
